H9c2 protect = myocardial damage modulation in H9c2 cells; H9c2 cardiomyocytes, H2O2 injury protection, ATPLite, 2 h; protection from H2O2 cell death, % at 20 µM; hit rate 0.63% among 360,000;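 active means compounds giving at least 50% protection of heart cells from peroxide-induced death in the single-dose screen, raw or plate-pattern-corrected value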;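 further: 0% = DMSO wells with peroxide and 100% = DMSO wells without peroxide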
PfGluPho inh = PfG6PD (Plasmodium falciparum) enzyme inhibition; PfGluPho enzyme, NADPH resazurin-diaphorase fluorescence; hit rate 0.78% among 350,000; inhibition, % at 20 µM; AID 504690;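 active means inhibition reaching at least a set limit at 20 µM in the primary screen, cut at about 59% in these data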;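 further: 0% = DMSO wells with substrate and 100% = DMSO wells lacking glucose-6-phosphate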
A3G deaminase = blocks human APOBEC3G single-stranded DNA deamination. Q9HC16. recombinant A3G, ssDNA deamination FAM/TAMRA fluorescence. inhibition, % at 20 µM. hit rate 0.28% among 330,000. AID 493012;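 active means inhibition of at least 40% at 20 µM, with no more than 30% in the related APOBEC3A deaminase screen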;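 further: plate controls were DMSO wells with A3G for no effect and wells lacking A3G enzyme for full effect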
Target sequence (Q9HC16 whole entry, looked up): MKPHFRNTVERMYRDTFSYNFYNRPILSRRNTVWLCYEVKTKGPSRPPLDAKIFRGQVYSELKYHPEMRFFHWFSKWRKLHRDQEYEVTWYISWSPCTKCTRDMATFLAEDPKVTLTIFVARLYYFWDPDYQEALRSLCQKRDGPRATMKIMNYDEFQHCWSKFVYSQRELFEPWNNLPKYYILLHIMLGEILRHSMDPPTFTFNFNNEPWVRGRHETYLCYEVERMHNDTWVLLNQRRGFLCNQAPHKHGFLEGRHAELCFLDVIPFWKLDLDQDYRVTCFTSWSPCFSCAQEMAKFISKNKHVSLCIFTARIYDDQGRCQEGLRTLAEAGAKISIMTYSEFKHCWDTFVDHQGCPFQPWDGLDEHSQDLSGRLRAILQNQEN
APOBEC3A inh = blocks human APOBEC3A ssDNA deamination. P31941. recombinant A3A, FAM/TAMRA ssDNA deamination fluorescence. inhibition, % at 20 µM. hit rate 0.41% among 330,000. AID 493011;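 active means at least 40% inhibition at 20 µM here, with at most 30% in a related deaminase screen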;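 further: plate controls were A3A with DMSO for no effect and wells lacking A3A enzyme for full effect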
Target sequence (P31941 whole entry, looked up): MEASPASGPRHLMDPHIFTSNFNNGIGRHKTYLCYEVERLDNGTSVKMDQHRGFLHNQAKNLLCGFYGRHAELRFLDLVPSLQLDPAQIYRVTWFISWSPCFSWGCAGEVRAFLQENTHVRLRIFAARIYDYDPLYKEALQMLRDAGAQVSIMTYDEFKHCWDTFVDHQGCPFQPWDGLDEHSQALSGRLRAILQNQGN
TAG inh = inhibitors of triacylglycerol accumulation | inhibition, % at 12.5 µM | H9c2 cells, Nile Red lipid (TAG) fluorescence; cells loaded with 200 µM oleic acid | AID 651582 | hit rate 0.66% among 230,000;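 active means pattern-corrected inhibition of lipid staining of at least 50% with the nuclear-stain viability signal not falling by more than 50%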;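 further: 0% = DMSO wells and 100% = triacsin C control wells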
NadD inh = inhibitors of Staphylococcus aureus NadD | purified NadD enzyme, colorimetric absorbance read-out | inhibition, % at 20 µM | hit rate 0.78% among 360,000 | AID 602399; in the data active means inhibition above about 26%
PfGluPho conf = PfG6PD inhibition, single-dose confirmed; shares compounds with PfGluPho inh; recombinant PfGluPho, NADPH-diaphorase-resazurin fluorescence; inhibition, % at 20 µM; hit rate 34% among 2,400; AID 504753;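 active means inhibition of at least 50% at 20 µM in any single replicate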;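 further: 0% = DMSO with substrate and 100% = DMSO lacking glucose-6-phosphate substrate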
Diaphorase 10uM = diaphorase inhibition or oxidation at 10 uM NADPH. shares compounds with PfGluPho inh. diaphorase-coupled resazurin reduction, fluorescence, NADPH 10 uM. inhibition, % at 20 µM. hit rate 39% among 820;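 active means average inhibition reaching 50% or more with the compound at 20 µM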;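 further: resorufin red fluorescence formed as diaphorase reduces resazurin using NADPH; 0% = DMSO with enzyme and 100% = DMSO without enzyme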
Diaphorase 30uM = counter-screen for P. falciparum G6PD inhibitors: diaphorase inhibitors, oxidizers; Diaphorase/resazurin coupled assay, resorufin fluorescence, 30 uM NADPH; hit rate 29% among 820; shares compounds with PfGluPho inh; inhibition, % at 20 µM;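 active means inhibition averaging 50% or more, tested at 20 µM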;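 further: 0% = DMSO with enzyme and 100% = DMSO wells lacking diaphorase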
The depositor's hits bear a star; . = no result shown. A selection: hits, their analogues and other compounds. The true share with any hit is near 2.9%.

SMILES	H9c2 protect	PfGluPho inh	A3G deaminase	APOBEC3A inh	TAG inh	NadD inh	PfGluPho conf	others
CCOC(=O)c1sc2nc3c(SCC(=O)O)cc(C(=O)c4ccccc4O)cn3c(=O)c2c1C	-20.5	18.9	38.3	6.5	3.7	26.7	.
COCCNC(=O)C1(C)CCN(C(=O)c2cc(C(C)(C)C)nn2C)C1 (stereo unspecified)	6.1	.	.	.	-3.2	3.4	.
Cc1c(Cl)cccc1NC(=O)CNC(=O)CCCc1nc2ccccc2c(=O)[nH]1	34.5	-6.6	-2.9	30.5	17.8	3.6	.
COc1ccccc1C(=O)NNC(=O)C1CC=CCC1 (stereo unspecified)	-8.2	-15.1	-5.0	-5.0	.	1.7	.
CC(=O)Nc1sc(C)c(C)c1C(=O)OCC(=O)NC(C)c1ccccc1 (stereo unspecified)	-7.8	6.2	-10.0	1.6	34.1	-6.9	.
O=C1C2C3C=CC(CC3)C2C(=O)N1c1ccc(Br)cc1 (stereo unspecified)	6.2	4.2	.	.	-2.4	1.9	.
CC1=CC(C)(C)Nc2ccc(OC(=O)CN3C(=O)CCC3=O)cc21	-22.6	62.1*	-6.1	-3.3	.	-2.1	51.6*	Diaphorase 10uM=39.6;Diaphorase 30uM=2.9
COc1ccc(N2CCN(C(=O)C3CCCN(c4ncnc5c4nc4n5CCCCC4)C3)CC2)cc1 (stereo unspecified)	24.3	0.3	3.2	-3.6	.	2.3	.
COc1ccc(OC)c(/C=N/NC(=O)CNC(=O)c2cccc3ccccc23)c1	5.5	98.7*	-5.1	-0.5	3.9	-3.0	73.9*	Diaphorase 10uM=63.4*;Diaphorase 30uM=61.7*
O=[N+]([O-])c1cc(CN2CCOCC2)c2cccnc2c1O	.	26.0	.	.	.	.	.
O=S(=O)(Nc1ccc(N=Nc2ccc(O)c3ccccc23)cc1)c1ccccc1	-7.6	37.7	2.9	5.0	.	26.2	.
Cc1ccc(S(=O)(=O)N2CCN=C2SCc2ccccc2)cc1	-1.0	68.7*	-6.1	-0.6	-25.5	-1.1	23.7
CCOC(=O)CN1NC2(CCCCCCC2)NC1=S	-1.8	66.0*	34.2	5.7	-4.9	-6.5	-24.2
COc1ccccc1CN(Cc1nc2ccccc2c(=O)[nH]1)S(=O)(=O)c1ccc2ccccc2c1	58.4*	59.5*	-1.0	-3.5	.	6.2	3.8
O=C(Cn1[nH]c(=O)c2ccccc2c1=O)OCC(=O)c1ccc(Br)cc1	10.0	-14.4	-8.1	-0.1	-1.9	-6.7	.
O=C(NC1CCCCC1)N1CCN(S(=O)(=O)c2ccc(F)cc2)CC1	-2.4	-14.3	3.2	2.0	-8.8	-3.0	.
O=S(=O)(c1ccccc1)N1CCN=C1SCc1ccccc1Cl	-15.1	77.7*	-1.3	0.6	-5.2	-0.9	20.7
O=C(N[C@@H](Cc1ccccc1)C(=O)OCc1ccccc1)c1ccco1	7.6	15.5	-8.9	-4.7	11.6	-3.2	.
CCN(CC(=O)NC1CC1)S(=O)(=O)c1ccc(OC)cc1	0.1	-1.8	-3.5	1.3	-7.6	-1.4	.
COc1ccc(NC(C)C(=O)N/N=C/c2cc(Br)ccc2OC)cc1 (stereo unspecified)	-3.2	85.8*	-6.5	-0.9	10.7	7.8	62.4*	Diaphorase 10uM=47.1;Diaphorase 30uM=40.7
CN1c2ccsc2/C(=N/NC(=O)c2c(F)cccc2F)CS1(=O)=O	4.4	3.7	-5.1	0.4	-12.2	0.6	.
CCC(C)(C)c1nnc(NC(=O)c2cccc([N+](=O)[O-])c2)s1	0.7	116.4*	-0.4	0.8	.	-0.6	88.5*	Diaphorase 10uM=93.4*;Diaphorase 30uM=63.7*
CN(Cc1cccs1)C(=O)C1CC(=O)N(Cc2ccccc2)C1 (stereo unspecified)	-3.4	-10.9	-3.5	0.6	-0.1	5.1	.
O=C(COC(=O)c1ccccc1C(=O)c1ccc(Cl)cc1)NCc1ccccc1	12.8	80.6*	-5.2	0.0	-11.9	-19.4	44.8
CCOC(=O)C1=C(C)N=c2s/c(=C/c3ccc(OCC(=O)O)cc3)c(=O)n2C1c1cc(OC)c(OC)c(OC)c1 (stereo unspecified)	-0.3	-25.8	-2.1	-0.1	6.8	12.4	.
SMILES	H9c2 protect	PfGluPho inh	A3G deaminase	APOBEC3A inh	TAG inh	NadD inh	PfGluPho conf	others
COC(=O)CCCC1=CC2=CC(=O)C(C)(OC(=O)c3cccs3)C(=O)C2=CN1CCc1ccccn1 (stereo unspecified)	-4.2	70.2*	-13.3	-5.1	9.5	3.3	22.9
Cc1ccc([C@@H]2CC(=O)[C@@H]3CN(S(=O)(=O)c4ccc(C)cc4)[C@H](c4ccc(Cl)cc4)C[C@@H]3N2S(=O)(=O)c2ccc(Cl)cc2)cc1	2.9	-0.4	.	.	12.0	21.2	.
CCn1c2ccccc2c2cc(/C=N/n3cn[nH]c3=S)ccc21	-1.2	62.6*	13.6	0.8	-0.1	7.9	52.1*	Diaphorase 10uM=-0.3;Diaphorase 30uM=4.6
CCN1C(=O)[C@H]2[C@H]3CN=C(SCC(=O)c4ccccc4)N3[C@@](CC)(C(=O)OC)[C@H]2C1=O	3.3	8.0	2.0	2.2	-9.6	5.7	.
Cc1c(C(=O)Nc2ccc(S(=O)(=O)N(C)C3CCN(C)CC3)cc2)oc2ccccc12	-17.4	32.2	-4.6	0.9	39.1	-7.5	.
CC1=CC(=Nc2c(C)n(C)n(-c3ccccc3)c2=O)C=C(C)C1=O	-7.6	72.1*	2.5	2.2	12.7	1.7	57.3*	Diaphorase 10uM=63.7*;Diaphorase 30uM=68.5*
Cn1c(C(=O)Nc2ccc3c(c2)OCO3)cc2sccc21	-12.5	80.8*	-5.5	6.5	.	-3.8	22.3
N#Cc1cc([N+](=O)[O-])ccc1Oc1cccc(/C=N/NC(=O)c2cccc(Cl)c2)c1	7.9	118.7*	-2.3	0.1	1.5	17.8	62.3*	Diaphorase 10uM=60.0*;Diaphorase 30uM=58.5*
COc1cc(/C=C2\C(=O)N(c3ccc(NC(C)=O)cc3)N=C2c2ccccc2)ccc1O	-8.0	-2.6	5.6	1.5	7.5	15.6	.
O=C1CCCC2=C1C(c1ccc(Cl)cc1)C1C(=O)c3ccccc3C1=N2 (stereo unspecified)	18.6	71.6*	-3.7	-2.1	.	5.7	35.8
FC(F)(F)c1nnc(-c2ccccc2)nc1Sc1ccccc1	-11.1	9.5	1.6	-3.2	-17.3	17.3	.
Cn1c2ccccc2c(=O)c2cc(C#CC3(O)CCCCC3)ccc21	-28.6	62.0*	-6.4	-1.2	-11.9	-0.5	34.6
Cc1cc(C)n2nc(CC(=O)NC3CCCCCC3)nc2n1	5.0	-11.5	-5.5	1.0	.	-1.8	.
Cc1cccc(NC(=O)c2nc[nH]c2C(=O)N2CCN(C(=O)OC(C)(C)C)CC2)c1	0.1	4.1	-10.4	-1.5	14.1	5.5	.
COc1ccc(NC2=Nc3cccc4cccc2c34)cc1	-7.8	75.0*	-2.0	-1.2	.	1.0	23.0
COc1ccc(/C=C\C(=O)CC(O)(c2ccccc2)C(F)(F)F)cc1 (stereo unspecified)	-11.8	16.0	-5.7	-2.4	.	-6.5	.
